Test [1] is described as follows: A549 cell viability effects, profiling panel, calcein-AM fluorescence, 48 h, basal (AID 1162). The following applies: higher = more signal.
Test [2] in a line: adipocyte viability effects, profiling panel, cell-based, 3T3-L1 adipocytes, calcein-AM fluorescence, 48 h, basal (AID 1163). Particulars: 3T3-L1 adipocytes viability, higher = more signal.
The nature of test [3]: HepG2 cell viability effects, profiling panel, calcein-AM fluorescence, 48 h, basal (AID 1164). The following applies: higher = more signal.
The nature of test [4]: MM1S cell viability effects, profiling panel, calcein-AM fluorescence, 48 h, basal (AID 1165).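 Further: viability of MM1S multiple myeloma cells under basal unstimulated conditions.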 The following applies: higher = more signal.
Test [5] in a line: basal RPMI8226 viability, no added stimulus, profiling panel, cell-based, calcein-AM fluorescence, 48 h, PK04 Diversity Set (AID 1166).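 Further: cells grown under basal conditions without added stimulus.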 The following applies: RPMI8226 myeloma viability, higher = more signal.
Test [6] in a line: basal HepG2 mitochondrial membrane potential changes, profiling panel, cell-based, JC-1 fluorescence, 24 h, 100 nL compound (AID 1167). The following applies: higher = more signal.
Test [7] in a line: basal 3T3-L1 adipocyte mitochondrial potential changes, profiling panel, cell-based, JC-1 fluorescence, 3T3-L1 adipocytes, 24 h, 100 nL compound (AID 1168). Particulars: JC-1 mitochondrial fluorescence, higher = more signal, called active from +8 up or from −8 down.
Test [8] is described as follows: basal RPMI8226 mitochondrial membrane potential changes, profiling panel, cell-based, JC-1 fluorescence, 24 h, 100 nL compound (AID 1169). Particulars: RPMI8226 myeloma, JC-1 mitochondrial potential fluorescence, higher = more signal.
A short description of test [9]: basal MM1S mitochondrial membrane potential changes, profiling panel, cell-based, JC-1 fluorescence, 24 h, 100 nL compound (AID 1170). Particulars: higher = more signal.
Test [10] is described as follows: A549 lung cancer cell viability effects, profiling panel, resazurin fluorescence, 24 h, PK04 Diversity Set (AID 1171). Particulars: higher = more signal, called active from +8 up or from −8 down. (In general: The colour change of resazurin is a common sign of viable cells or microbes.)

Our source for the z-score values is PubChem BioAssay.

SMILES strings stand for the structures. Activity calls are given as the source filed them.
Further: test concentration not given here.

As to `CC(C)CNC(=O)[C@@]1(Cc2ccccc2I)c2ccccc2C(=O)N(Cc2ccccc2C(F)(F)F)[C@H]1c1ccc(CO)cc1`, the z-score in test [1] is -0.942; in test [2], -0.716; in [3] it was -0.0693; in [4] it was -0.722; in test [5], -0.548; in test [6], 0.081. The z-score is 0.752 (inactive) in test [7], -0.844 in [8], -0.167 in test [9] and -0.328 (inactive) in test [10].
`COCCOC(=O)N1C(=O)[C@@]2(c3cc(C#CC4(O)CCCCCC4)ccc31)[C@H](c1ccccc1OCCO)N1[C@H](c3ccccc3)[C@H](c3ccccc3)OC(=O)[C@H]1[C@@H]2C(=O)N1CCc2cc(OC)c(OC)cc2C1`: the z-score is -0.329 in test [1]; 0.346 in [2]; -0.011 in [3]; -0.889 in test [4]; -1.76 in test [5]; -0.0229 in test [6]. For the same compound, the z-score in [7] is 0.0348 (inactive); in [8] it was -0.686; in [9], -1.14; in test [10] it was 0.512 (inactive).
Consider `COc1cc2c(cc1O)C=[N+](Cc1cc3c(cc1Br)OCO3)CC2`, for which the z-score in test [1] is -0.103; in [2], 0.626; in [3] it was -0.958; in test [4], 0.343; in test [5] it was -0.109; in test [6] it was -0.375. The z-score in [7] was -0.935 (inactive); in test [8] it was 0.108; in test [9] it was -0.374; in test [10] it was -0.698 (inactive).
Regarding `COCC(=C=CC[C@@H](O)c1ccc(OCCO)cc1)C[C@@H](O)c1ccccn1`, the z-score in [1] is -0.583; in test [2] it was -0.936; in [3] it was -0.239; in test [4] it was -0.149; in [5], -0.349; in test [6], -0.964. Further, the z-score was -0.522 (inactive) in [7], 0.375 in test [8], -0.719 in test [9] and 0.192 (inactive) in test [10].
As to `CC(c1ccccc1)C(O)C1C=CC2C(=O)N(C)C(=O)C2N1NC(=O)OC(C)(C)C` (stereo not given), the z-score was -0.431 in test [1]; 0.173 in test [2]; -0.527 in [3]; -0.391 in test [4]; -0.347 in test [5]; -0.741 in test [6]. The z-score in test [7] is -0.439 (inactive); in test [8] it was -0.104; in [9], 0.772; in test [10], 0.866 (inactive).
For the compound `C[N+](C)(C)CCCC[C@@H]1NC(=O)[C@H]2C[C@@H](C(=O)NCCCCCCNC(=O)CS)[C@@H](c3ccc(O)cc3)N2C1=O`, the z-score in test [1] was -0.293; in test [2] it was -0.267; in [3] it was -0.838; in [4], -0.414; in [5] it was 0.498; in [6], -1.66. For the same compound, the z-score was -0.564 (inactive) in test [7], 0.164 in test [8], -0.0762 in test [9] and -0.657 (inactive) in [10].
For `COCCCNC(=O)[C@@]1(CCS(=O)(=O)c2ccccc2)N=C(c2ccc(OCCCO)cc2)O[C@H]1c1ccccc1N=[N+]=[N-]`, the z-score in test [1] is -0.196; in test [2], 2.02; in test [3], -0.43; in [4], 0.0021; in test [5], -2.28; in test [6], 0.4. For the same compound, the z-score in [7] is -0.636 (inactive); in test [8], -0.938; in test [9] it was -1.2; in test [10], 1.36 (inactive).
For `C=CCN1C(=O)[C@]2(O[C@H](CCO)[C@@H]([Si](C)(C)c3ccc(OC)cc3)[C@@H]2C)c2cc(N(C=O)c3ccccc3)ccc21`, the z-score in test [1] was -3.81; in [2], 0.532; in [3] it was -4.8; in test [4], -3.05; in test [5], -4.39; in [6], -1.98. For the same compound, the z-score in test [7] was -0.422 (inactive); in test [8], -0.993; in test [9], -2.23; in [10], -5.28 (inactive).
With `CC1CC/C=C\[C@H]2OC34C=CCN(Cn5nnc6ccccc65)C(=O)[C@H]3N(CCCCCO)C(=O)[C@@H]4C2C(=O)O1` (stereo not given in full), the z-score in [1] is -0.306; in [2], 0.393; in test [3], -0.841; in test [4] it was 1.4; in test [5], -0.0074; in test [6], 0.944. In addition, the z-score is 0.516 (inactive) in test [7], 0.727 in [8], -0.124 in test [9] and 0.411 (inactive) in test [10].
For the compound `COc1ccc([C@H]2C[C@H]3C(I)=C[C@@H]2C(=O)[C@]32CO2)cc1`, the z-score in test [1] was -0.87; in test [2], 0.698; in test [3] it was -0.856; in test [4] it was -3.23; in test [5], -2.81; in [6], -0.22. The z-score is 0.315 (inactive) in [7], -0.474 in [8], -0.967 in [9] and 0.46 (inactive) in test [10].
Regarding `O=C1OCCC=C[C@H]2OC34C=CCN(CCN5CCOCC5)C(=O)[C@H]3N(CCCCCO)C(=O)[C@@H]4C12` (stereo not given in full), the z-score was 0.478 in [1]; 0.0858 in [2]; 1.02 in [3]; -0.0119 in test [4]; 0.218 in test [5]; 0.575 in test [6]. Also, the z-score in [7] was 0.172 (inactive); in [8], -0.152; in [9] it was -0.355; in [10], 0.203 (inactive).
Turning to `COCC(=C=CC[C@H](O)c1cccc(OCCO)c1)C[C@H](O)c1cc(Cl)cc(Cl)c1O`, the z-score is 0.593 in test [1]; -0.317 in test [2]; 0.956 in test [3]; -0.967 in [4]; -0.193 in [5]; 0.277 in [6]. For the same compound, the z-score is 0.86 (inactive) in [7], 0.262 in [8], -0.931 in [9] and 0.627 (inactive) in test [10].
Take `O=C1C2C=CC(C(O)COCc3ccccc3)N(Nc3ccc([N+](=O)[O-])cc3)C2C(=O)N1c1ccccc1` (stereo not given): the z-score was -0.26 in [1]; 0.619 in test [2]; -0.617 in [3]; -0.105 in [4]; -0.0326 in [5]; -1.26 in test [6]. Also, the z-score in test [7] is -1.67 (inactive); in test [8] it was -0.25; in test [9], -1.01; in [10] it was 0.315 (inactive).
In the case of `CCCC[C@@H]1C[C@H]1[C@@H](NC(=O)c1cccnc1)c1ccc(Cl)cc1`, the z-score is -1.01 in test [1]; -1.38 in test [2]; -0.114 in test [3]; -2.05 in test [4]; -3.56 in test [5]; 1.06 in test [6]. Also, the z-score is -0.307 (inactive) in test [7], -0.249 in test [8], -1.62 in test [9] and 1.56 (inactive) in [10].
On to `COCCOC(=O)N1C(=O)[C@@]2(c3cc(C#CC4(O)CCCCCC4)ccc31)[C@H](C(=O)Nc1nc3ccccc3s1)[C@H]1C(=O)O[C@H](c3ccccc3)[C@H](c3ccccc3)N1[C@@H]2c1ccc(OCCO)cc1`, for which the z-score is -0.593 in test [1]; 1.47 in test [2]; -0.15 in test [3]; -1.83 in test [4]; -2.56 in [5]; -3.3 in [6]. Also, the z-score was -0.438 (inactive) in test [7], -0.635 in test [8], -1.18 in test [9] and 0.566 (inactive) in [10].
`O=C1C2C=CC(C(O)c3cc(C(F)(F)F)cc(C(F)(F)F)c3)N(Nc3ccccc3)C2C(=O)N1c1ccccc1` (stereo not given): the z-score was 1.3 in test [1]; -1.48 in test [2]; 0.662 in [3]; -2.24 in test [4]; -3.52 in test [5]; -4.32 in test [6]. Besides, the z-score was -1.36 (inactive) in test [7], -0.982 in test [8], -0.994 in test [9] and 0.626 (inactive) in [10].
`C=C(CCCC)/C(=C/C[C@@H](OC(C)=O)c1ccccc1OCCO)c1cc(C(=O)OC)ccc1OC`: the z-score in test [1] was 1.83; in [2], 0.109; in test [3], 0.741; in test [4], -2.54; in test [5], -0.354; in test [6] it was 1.75. The z-score in [7] is 0.478 (inactive); in [8], -0.118; in [9], 0.234; in [10], 0.873 (inactive).
On to `C=CC[C@]1(C(=O)NCc2ccccc2)N=C(c2ccc(OCCCO)cc2)O[C@H]1c1ccccc1CN=[N+]=[N-]`, for which the z-score is -0.774 in test [1]; 0.0129 in test [2]; 0.22 in test [3]; -1.28 in test [4]; -1.81 in [5]; 0.24 in test [6]. For the same compound, the z-score in test [7] is -0.889 (inactive); in [8], -0.787; in test [9], 0.407; in test [10] it was 0.668 (inactive).
On to `C[N+](C)(C)CCCC[C@@H]1NC(=O)[C@@H]2C[C@H](C(=O)NCCCCCCNC(=O)CS)[C@H](c3ccc(O)cc3)N2C1=O`, for which the z-score in test [1] was -0.617; in [2], -0.0068; in test [3] it was -0.0675; in test [4], -0.14; in test [5], -0.385; in test [6] it was 0.439. Also, the z-score in test [7] is -0.888 (inactive); in test [8] it was -0.111; in test [9] it was -0.432; in [10], -0.382 (inactive).
Turning to `CC(=CC1CCCCC1)[C@@H](NC(=O)c1cccnc1)c1ccc(-c2ccccc2)cc1`, the z-score was -1.3 in test [1]; -0.671 in [2]; -1.63 in test [3]; -2.15 in test [4]; -2.59 in [5]; -2.99 in test [6]. Also, the z-score in test [7] was -1.26 (inactive); in [8], 0.597; in [9] it was -0.462; in [10], 1.49 (inactive).
Consider `[N-]=[N+]=Nc1ccccc1C[C@]1(C(=O)N2CCCCC2)COC(c2ccc(OCCCO)cc2)=N1`, for which the z-score in test [1] is -0.611; in test [2], 0.761; in test [3], -0.328; in test [4], -3.52; in test [5], -4.33; in test [6], -0.676. Further, the z-score in test [7] is 0.00722 (inactive); in test [8], -1.3; in test [9] it was -2.03; in [10], 1.85 (inactive).
On to `CCCCN1CC=CC23O[C@@H]4/C=C\CCCOC(=O)C4[C@H]2C(=O)N(CCCO)[C@@H]3C1=O` (stereo not given in full), for which the z-score was -0.609 in test [1]; 0.803 in test [2]; 0.186 in test [3]; -0.614 in [4]; -0.568 in test [5]; -0.795 in test [6]. Moreover, the z-score in [7] was 1.19 (inactive); in test [8], 0.16; in test [9] it was 0.597; in test [10] it was 0.216 (inactive).
